Compound activity (PubChem BioAssay)
LASV entry inh: qHTS for Inhibitors of binding or entry into cells for Lassa Virus | 300,000 tested, 1.2% active | AID 540256, 2011 | Lassa virus pseudotype entry inhibition, cell reporter | Potency, µM (top dose mostly 37.9 µM), for inactives: at the top dose activity change, negative = inhibition, usual class: inhibitors; calls by dose curve; tested in HEK293 cells; also: potency is read from the fitted curve at half-maximal effect; % is scaled to controls: 0 for no effect and ±100 for the full control effect; nearly all actives have a fitted effect of over 50% in size
Pf growth 96h: Primary qHTS for delayed death inhibitors of the malarial parasite plastid, 96 hour incubation | P. falciparum luciferase reporter growth, 96 h | Potency, µM (titrated, usually from 28.7 µM), inactives show at the top dose activity change, negative = inhibition, actives largely listed as inhibitors | 320,000 tested, 6.9% active; also: potency is read from the fitted curve at half-maximal effect; % is scaled to controls: 0 for no effect and ±100 for the full control effect
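Cell-based qHTS: luciferase-tagged P. falciparum in erythrocytes (2% hematocrit, 0.05% parasitemia final) incubated with compounds for 96 hours, 37 C, 5% CO2; luciferase detection reagent then added and luminescence measured.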
Pf growth 48h: Primary qHTS for delayed death inhibitors of the malarial parasite plastid, 48 hour incubation; 310,000 tested, 5.9% active; Potency, µM (titrated, usually from 28.7 µM), inactives show at the highest dose activity change, negative = inhibition, hits mostly inhibitors; P. falciparum luciferase growth in erythrocytes, 48 h; AID 504832, 2011; also: potency is read from the fitted curve at half-maximal effect; % is scaled to controls: 0 for no effect and ±100 for the full control effect
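Luminescence readout; reporter = integrated firefly luciferase in P. falciparum. RBC culture at 2% hematocrit, 0.1% parasitemia final, 37 C/5% CO2; decreased signal taken as growth inhibition.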
Shiga toxin inh: A qHTS for Small Molecule Inhibitors of Shiga Toxin; Vero cells, Shiga toxin protein synthesis inhibition reporter; inhibition, % at 38.7 µM; 290,000 tested, 9.2% active; in the data active = inhibition mostly above about 28%, no sharp cut-off; inactive = mostly below about 43%; also: 0% is about no effect
MARV entry inh: qHTS for inhibitors of binding or entry into cells for Marburg Virus; Marburg virus pseudotyped entry inhibition, cell reporter; 300,000 tested, 1.8% active; Potency, µM (titrated, usually from 37.8 µM), for inactives: top-dose activity change, negative = inhibition, most hits filed as inhibitors; calls by dose curve; tested in HEK293 cells; also: potency is read from the fitted curve at half-maximal effect; % is scaled to controls: 0 for no effect and ±100 for the full control effect
Cycloheximide cs: Cycloheximide Counterscreen for Small Molecule Inhibitors of Shiga Toxin; 300,000 tested, 12% active; max response, %; AID 2314, 2010; cell reporter, cycloheximide protein synthesis inhibition counterscreen; in the data active = max response mostly above about 13%, no sharp cut-off; inactive = mostly below about 14%; also: read at 38.3 µM for the half of the compounds with a filed dose; 0% is about no effect
* hit, by the source's call; i = inactive; ? = inconclusive; . = no result shown; [ ] = another dose, or the depositor's remark. Most compounds without a hit are left out; they make up all but 19% or so of the library. Unless noted, calls follow the shape of the dose curve; as a rule, active = well fitted inhibition curve with a large enough effect; inconclusive = small, poorly fitted or top-dose-only effect, or another doubt; inactive = no such curve, though single readings can be large or run the other way.

SMILES | LASV entry inh | Pf growth 96h | Pf growth 48h | Shiga toxin inh | MARV entry inh | Cycloheximide cs
COc1cccc(/C=N/NC(=S)NC2CC3CCC2C3)c1OC (stereo not drawn) | . | 4.7µM* | 6.6µM* | -5 | . | -1
CC(=O)Nc1c(NC(C)C)c2ccccc2oc1=O | 5% | 40% | 4% | -15 | 5% | -4
O=C(Nc1cnc2ccccc2c1)N1CCOCC1 | 2% | 13% | 120% | 64* | ? | 42*
Cc1[nH]c2c(C)cccc2c1CCNS(=O)(=O)c1cccc([N+](=O)[O-])c1 | 6% | 36% | -11% | -14 | -20% | -3
Cc1cccc(Cn2c(N3CCc4ccccc4C3)nc3c2c(=O)[nH]c(=O)n3C)c1 | -4% | . | 12% | 18 | 8% | -6
Cc1ccc(C)c(OCc2ccc(C(=O)Nc3ccc([N+](=O)[O-])cn3)o2)c1 | . | -40% | ? | . | . | .
O=C(NCc1ccco1)c1ccc2c(c1)C(=O)c1ccccc1-2 | 23µM* | . | 12% | 67* | ? | 19*
COc1cccc(NC(=O)c2ccccc2-c2nc(-c3ccccc3)no2)c1 | -12% | 5% | -13% | 28 | 16% | 19*
COc1ccc(C(=O)Nc2nnc(SCC(=O)Nc3ccc(NC(C)=O)cc3)s2)c(OC)c1 | . | 72% | 141% | 119* | . | 48*
Cc1ccc(CCNC(=O)C2CCN(S(=O)(=O)c3ccc4c(c3)NC(=O)C(C)S4)CC2)cc1 (stereo not drawn) | ? | ? | ? | 2 | ? | -2
COc1ccc(NC(=O)C2C3CC/C=C\CCC32)cc1 (stereo not drawn) | 2% | 48% | 26% | 57* | ? | 24*
CCOC(=O)N1CCC(N2C(=O)c3ccc(C(=O)NCc4ccco4)cc3C2=O)CC1 | 2% | 12µM* | 13% | 17 | 12% | -5
O=C(/C=C/c1ccccc1)Nc1cc(NC(=O)/C=C/c2ccccc2)cc(C(=O)O)c1 | -5%[46.1 µM] | -4% | 61% | -4 | -7%[46.1 µM] | -3
Cc1cccc(NC(=O)/C=C/c2ccc(Cl)cc2)n1 | ? | ? | 129% | 65* | ? | 35*
Cc1ccc(Cl)cc1NC(=S)Nn1cnnc1 | . | 2.6µM* | 0% | -17 | . | -3
CCOC(=O)CN1C(=O)C(Sc2n[nH]c(-c3ccccc3)n2)CCc2ccccc21 (stereo not drawn) | ? | 5.9µM* | . | -6 | ? | -7
O=C(c1cc2ccccc2[nH]1)N(Cc1cccnc1)CC1CCCN(C2CCCCC2)C1 (stereo not drawn) | . | ? | 10µM* | 10 | . | 15*
CC(=O)N1CCCC1c1nc2ccccc2n1Cc1cc(C)ccc1C (stereo not drawn) | -1%[46.1 µM] | . | . | . | 0%[46.1 µM] | .
O=C(COC(=O)/C=C/c1ccccc1)Nc1ccc(Cl)cn1 | 8% | -2% | ? | . | 23% | .
CC(C(=O)NCc1ccco1)c1ccc([N+](=O)[O-])cc1 (stereo not drawn) | . | -4% | ? | -4 | . | -1
Cc1sccc1/C=N/NC(=O)c1cccc2ccccc12 | 2% | -2% | 24% | -29 | 17% | 9
CCN(Cc1ccncc1)C(=O)c1ccc(C)c(S(=O)(=O)N2CCCCC2)c1 | 6% | . | . | . | -21% | .
CN(c1ccc(OCC(=O)N2CCOCC2)cc1)S(=O)(=O)c1ccc(Cl)cc1 | -11%[46.1 µM] | ? | 26% | 11 | 0%[46.1 µM] | 6
Cc1ccc(C(=O)N(C)c2ccc(OCC(=O)N3c4ccc(C)cc4C4CN(C)CCC43)cc2)cc1 (stereo not drawn) | ? | ? | ? | 51 | ? | 37*
O=C(COC(=O)c1ccc(C(F)(F)F)cc1)NC(=O)NC1CCCC1 | . | ? | 5% | . | . | .
SMILES | LASV entry inh | Pf growth 96h | Pf growth 48h | Shiga toxin inh | MARV entry inh | Cycloheximide cs
CCOC(=O)N1CCC(N2CCCC(C(=O)c3ccc4cc(OC)ccc4c3)C2)CC1 (stereo not drawn) | ? | ? | 8.3µM* | -4 | ? | -3
Cc1c(N=C/C=C/c2ccccc2)cnn1C | -16% | 94% | 25% | 33 | 0% | 23*
COc1cc(OC)c(/C=N/NC(=O)c2ccc(Cn3nc([N+](=O)[O-])cc3C)cc2)c(OC)c1 | . | 12% | -5% | -2 | . | -3
COC(=O)c1ccccc1NC(=O)c1ccc(COc2ccc(C)c(C)c2)o1 | -13% | 106% | ? | 28 | 16% | 1
CC(=O)Nc1ccc(NC(=O)/C=C/c2ccccc2)cc1 | -7% | 252% | ? | 33* | ? | 25*
COc1cccc(C(=O)Nc2ncc3c(n2)CC(c2ccc(OC)cc2OC)CC3=O)c1 (stereo not drawn) | -3% | 41% | ? | 13 | ? | -2
CCOc1ccc(NC(=O)C2C3CCC4C(CCC32)C4(Cl)Cl)cc1 (stereo not drawn) | . | ? | 7% | 19 | . | -2
Cc1ccccc1CCNC(=O)C1CCN(S(=O)(=O)c2ccc(-n3cnnn3)cc2)CC1 | 2% | 13µM* | ? | 32 | 4% | 5
COc1ccc(C2(c3ccc(OC(C)=O)cc3OC(C)=O)CC(c3ccccc3)NC(=S)N2)cc1 (stereo not drawn) | . | ? | ? | -13 | . | 1
O=C(N/N=C1\CCCc2oc(C(=O)O)cc21)c1ccccc1 | 30%[46.1 µM] | -15% | 32% | 74* | ? | 44*
CSc1cccc(NC(=O)/C=C/c2ccc(Cl)cc2)c1 | -1% | -28% | -9% | 51* | 2% | 40*
O=C(O)c1cc2c(o1)CCC/C2=N\O | -30%[14.3 µM] | -2% | 18% | -5 | 1% | -7
O=C(CSc1nnc(CCCO)n1-c1ccccc1)Nc1nccs1 | ? | 0% | -1% | 15 | 7% | -1
CCc1ccccc1N(C)S(=O)(=O)c1ccc2[nH]cc(C(=O)O)c(=O)c2c1 | 13% | -16% | -7% | -9 | 26% | -1
N=c1c(S(=O)(=O)c2ccc(Br)cc2)cc2c(=O)n3ccccc3nc2n1Cc1ccccc1 | ? | -42% | -28% | 12 | -8%[46.1 µM] | 5
CCS(=O)(=O)c1ccc(O)c(NC(=O)/C=C/c2ccc(Cl)cc2)c1 | ? | ? | ? | -4 | ? | 3
Cc1ccc(Cl)cc1NC(=S)N/N=C/c1cccc2ccccc12 | ? | ? | 2.1µM* | 12 | ? | 2
Cc1ccc(/C=C/C(=O)Nn2cnnc2)cc1 | -2% | 8% | . | 9 | ? | -2
COc1ccc(Br)cc1C1Nc2cccc3cccc(c23)N1 | . | ? | 0% | . | . | 30*
COc1ccc(-c2noc(-c3ccc(C)cc3Cl)n2)cc1OC | 14%[46.1 µM] | . | . | . | ? | .
CC1(C)CC(=O)c2cnc(NCc3ccco3)nc2C1 | 21% | 13% | 22% | -1 | ? | 14*
Cc1cc(C)c(S(C)(=O)=O)c(NN)n1 | 14%[46.1 µM] | -26% | 382% | 5 | -11%[46.1 µM] | 6
CSc1cccc(NC(=O)CCCOc2ccc(Cl)cc2C)c1 | 2% | 23% | -7% | 14 | 0% | -3
Cc1nc(C(C)N(C)Cc2c(C(=O)N3CCCCC3)nc3c(C)cccn23)c(C)s1 (stereo not drawn) | 6%[46.1 µM] | 10µM* | ? | -8 | -14%[46.1 µM] | 8
Oc1ccccc1/C=N/NC(=S)NC1CC2CCC1C2 (stereo not drawn) | ? | 1.3µM* | 3.7µM* | 45* | ? | 32*
